Measured values reported in PubChem BioAssay (Tox21).
Records with an inconclusive call do not appear. The source made the active and inactive calls. Unless noted, the call rests on the fitted dose curve; in most records, active means well fitted curve in the direction sought with a large enough effect in the repeat runs; inconclusive means weak or mixed curves; inactive means no such curve, though single readings can be large; an effect the other way counts as inactive or inconclusive.

Tests used:
[1] = biological target: Thyrotropin receptor (Homo sapiens) (UniProt P16473); test: qHTS assay to identify small molecule antagonists of the thyroid stimulating hormone receptor (TSHR) signaling pathway (AID 1259385; calls by dose curve; further: nearly all actives have a fitted effect of over 20% in size)
Method in brief: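 Antagonist mode: compound-treated TSHR-expressing HEK293 cells were stimulated with 1.5 ng/mL TSH (final) in presence of Ro20-1724 for 30 min at RT. HTRF cAMP detection after 1 h; each compound tested at 15 concentrations, triplicate.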

[2] = qHTS assay to identify small molecule agonists of the estrogen receptor alpha (ER-alpha) signaling pathway in the presence of an antagonist - cell viability counter screen (AID 1259386);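 further: series mostly up to about 92 µM; cells exposed to compounds for 22 h at 37 °C before the viability read; nearly all actives have a fitted effect of over 30% in size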
Method in brief: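 Viability counter screen using VM7Luc4E2 (full-length ER-alpha, four ERE-luciferase). The cells were treated with compounds alongside ICI-182,780 10.0nM for 22hr, and live-cell protease fluorescence was quantified with CellTiter-Fluor.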

[3] = biological target: Progesterone receptor (Homo sapiens) (UniProt P06401); test: qHTS assay to identify small molecule agonists of the progesterone receptor (PR) signaling pathway (AID 1346784; calls by dose curve; further: nearly all actives have a fitted effect of over 30% in size)
Method in brief: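 Using charcoal-stripped serum (2%) to limit endogenous steroids, PR-UAS-bla HEK 293T cells received compounds for 16 hr at 37C after 6 hr plating; beta-lactamase FRET fluorescence was recorded following 2 hr substrate loading at room temperature.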

[4] = qHTS assay to identify small molecule antagonists of the TGF-beta/Smad signaling pathway - cell viability counter screen (AID 1346824); further: nearly all actives have a fitted effect of over 50% in size
Method in brief: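 Cytotoxicity counter-screen run in the same wells as the beta-lactamase Smad reporter read: CellTiter-Glo luminescence after 30 min at room temperature. HEK 293T SBE-bla cells had 5 hr compound exposure at 37 C with TGF-beta1 (0.25 ng/mL stock).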

[5] = qHTS assay to identify small molecule agonists of the TGF-beta/Smad signaling pathway - cell viability counter screen (AID 1346829); further: top concentration of the series differs between compounds; nearly all actives have a fitted effect of over 45% in size
Method in brief: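 Tox21 qHTS format: SBE-bla HEK 293T cells treated with DMSO-dissolved compounds for 5 hr; CellTiter-Glo luminescence after 30 min at room temperature.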

[6] = qHTS assay to identify small molecule agonists of the TGF-beta/Smad signaling pathway (AID 1346859; active means well fitted activation curve with a large enough effect in the signal ratio in the repeat runs, not every such curve was filed as active; the % refers to the signal ratio; further: series mostly up to about 77 µM)
Method in brief: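 Stable Smad binding element-beta-lactamase HEK 293T cells; 5 hr compound exposure at 37 C under 5% CO2; 2 hr room-temperature substrate step; fluorescence excited at 405 nm, collected at 460 nm and 530 nm.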

[7] = biological target: Thyrotropin-releasing hormone receptor (Homo sapiens) (UniProt P34981); test: qHTS assay to identify small molecule antagonists of the thyrotropin-releasing hormone receptor (TRHR) signaling pathway (AID 1346877; active means well fitted inhibition curve with a large enough effect in the repeat runs, not every such curve was filed as active; further: series mostly up to about 51 µM)
Method in brief: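 Following an 18 h incubation at 37 °C and a 2 h calcium dye load, TRHR-HEK293 cells were exposed to compound (5 min, room temperature) and challenged with TRH, 1 nM final.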

[8] = biological target: Thyrotropin-releasing hormone receptor (Homo sapiens) (UniProt P34981); test: qHTS assay to identify small molecule agonists of the thyrotropin-releasing hormone receptor (TRHR) signaling pathway (AID 1346891; calls by dose curve;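 further: HEK293 cells expressing TRHR with calcium dye readout; series mostly up to about 58 µM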)
Method in brief: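 In 1536-format, 1500 TRHR-Hek293 cells per well grew 18 h, took up calcium dye for 2 h at 37 °C, received compound, and were read kinetically; 15-point titrations, triplicates.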

[9] = Human pregnane X receptor (PXR) small molecule agonists, qHTS cell viability counter screen (AID 1346977); further: nearly all actives have a fitted effect of over 50% in size
Method in brief: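 Readout is CellTiter-Fluor fluorescence from PXR-Luc HepG2 cells. Plated cells rested 5hr, then were treated with compounds for 24hr at 37C and 5% CO2, with reagent present during the last hour.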

[10] = Caspase-3/7 induction in CHO-K1 cells by small molecules, qHTS assay (AID 1346980); further: nearly all actives have a fitted effect of over 15% in size
Method in brief: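 Luminescent Caspase-Glo 3/7 read (30min, room temperature) quantified apoptosis induction. Cells were wild-type CHO-K1, treated with compound for 17hr at 37 C and 5% CO2.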

[11] = Caspase-3/7 induction in HepG2 cells by small molecules, qHTS cell viability counter screen (AID 1346981); further: series mostly up to about 92 µM; nearly all actives have a fitted effect of over 30% in size
Method in brief: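 Viability determined by CellTiter-Fluor fluorescence in HepG2 wells also used for the luminescent Caspase-Glo 3/7 read. Compounds were present for 16 hr at 37 C, 5% CO2 before reagent addition.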

[12] = biological target: Progesterone receptor (Homo sapiens) (UniProt P06401); test: qHTS assay to identify small molecule antagonists of the progesterone receptor (PR) signaling pathway (AID 1346795; active means well fitted inhibition curve with a large enough effect in the signal ratio in the repeat runs, not every such curve was filed as active; the % refers to the signal ratio)
Method in brief: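 Inhibition of R5020-induced (1 nM final) beta-lactamase reporter signal in PR-UAS-bla HEK293T cells was scored by FRET fluorescence after overnight (16 hr) compound treatment.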

[13] = qHTS assay to identify small molecule antagonists of the progesterone receptor (PR) signaling pathway - cell viability counter screen (AID 1346798); further: series mostly up to about 92 µM; nearly all actives have a fitted effect of over 50% in size
Method in brief: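 ATP content as viability readout: CellTiter-Glo luminescence, 30 min room temperature, in PR-UAS-bla HEK293T cells after 16 hr compound/R5020 treatment at 37C and 5% CO2.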

[14] = qHTS assay to identify small molecule agonists of the progesterone receptor (PR) signaling pathway - cell viability counter screen (AID 1346799; calls by dose curve; further: nearly all actives have a fitted effect of over 45% in size)
Method in brief: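 Cytotoxicity in PR-bla HEK293T cells: 16 h compound, 37C; CellTiter-Glo added post-FRET read; luminescence after 30 min RT.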

[15] = Caspase-3/7 induction in HepG2 cells by small molecules, qHTS assay (AID 1346978); further: nearly all actives have a fitted effect of over 15% in size
Method in brief: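 Caspase-3/7 induction was measured by Caspase-Glo 3/7 luminescence (30 min, room temperature) after a 17 hr compound exposure of wild-type HepG2 cells seeded at 2,000 per well and pre-incubated 5 hr.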

[16] = Caspase-3/7 induction in CHO-K1 cells by small molecules, qHTS cell viability counter screen (AID 1346979); further: nearly all actives have a fitted effect of over 35% in size
Method in brief: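 To flag cytotoxic compounds, treated CHO-K1 wild-type cells were given CellTiter-Fluor at 16hr and read fluorescently after 1hr at 37C; the caspase-3/7 luminescence was measured in these same wells.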

[17] = biological target: Nuclear receptor subfamily 1 group I member 2 (Homo sapiens) (UniProt O75469); test: Human pregnane X receptor (PXR) small molecule agonists, qHTS assay (AID 1346982); further: nearly all actives have a fitted effect of over 35% in size; further: potency means the concentration at half of the fitted maximal effect
Method in brief: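 Compound-induced hPXR transactivation of a CYP3A4 luciferase reporter was scored in HepG2 PXR-Luc cells over 24 hr at 37 C, 5% CO2, by luminescence.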

[18] = biological target: Nuclear receptor subfamily 1 group I member 2 (Homo sapiens) (UniProt O75469); test: CYP3A4 induction through human pregnane X receptor (PXR) by small molecules, qHTS assay (AID 1346984); further: nearly all actives have a fitted effect of over 40% in size
Method in brief: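 Readings come from a luciferase reporter: DPX-2 cells, which are HepG2 cotransfected with PXR and a CYP3A4-promoter construct, were exposed to test compounds for 24 h at 37C before One-Glo detection.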

[19] = biological target: Nuclear receptor subfamily 1 group I member 2 (Homo sapiens) (UniProt O75469); test: Human pregnane X receptor (PXR) activation by small molecules, qHTS assay (AID 1346985); further: nearly all actives have a fitted effect of over 40% in size
Method in brief: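 DPX-2 cells (HepG2 co-transfected with a PXR response element and a CYP3A4-promoter luciferase construct) were seeded at 2,000 per well, rested 5 hr at 37C, then exposed to DMSO-dissolved compounds for 24 hr. Activation was read as luciferase luminescence.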

[20] = biological target: Nuclear receptor subfamily 1 group I member 2 (Rattus norvegicus) (UniProt Q9R1A7); test: Rat pregnane X receptor (rPXR) activation by small molecules, qHTS assay (AID 1346983); settings: rPXR luciferase reporter cells, One-Glo luminescence, 24 h; max activation: stronger effect = higher value; further: nearly all actives have a fitted effect of over 20% in size
Method in brief: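 Luminescent readout (One-Glo luciferase, 30 min room temperature) followed 24 hr compound treatment at 37 C of rPXR cells plated 2,000 per well and preincubated 5hr; qHTS format with compounds delivered in DMSO.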
On the % scale 0 is the no-effect control and ±100 the full control effect.

Thyrotropin receptor (Homo sapiens), sequence (P16473 whole entry, looked up): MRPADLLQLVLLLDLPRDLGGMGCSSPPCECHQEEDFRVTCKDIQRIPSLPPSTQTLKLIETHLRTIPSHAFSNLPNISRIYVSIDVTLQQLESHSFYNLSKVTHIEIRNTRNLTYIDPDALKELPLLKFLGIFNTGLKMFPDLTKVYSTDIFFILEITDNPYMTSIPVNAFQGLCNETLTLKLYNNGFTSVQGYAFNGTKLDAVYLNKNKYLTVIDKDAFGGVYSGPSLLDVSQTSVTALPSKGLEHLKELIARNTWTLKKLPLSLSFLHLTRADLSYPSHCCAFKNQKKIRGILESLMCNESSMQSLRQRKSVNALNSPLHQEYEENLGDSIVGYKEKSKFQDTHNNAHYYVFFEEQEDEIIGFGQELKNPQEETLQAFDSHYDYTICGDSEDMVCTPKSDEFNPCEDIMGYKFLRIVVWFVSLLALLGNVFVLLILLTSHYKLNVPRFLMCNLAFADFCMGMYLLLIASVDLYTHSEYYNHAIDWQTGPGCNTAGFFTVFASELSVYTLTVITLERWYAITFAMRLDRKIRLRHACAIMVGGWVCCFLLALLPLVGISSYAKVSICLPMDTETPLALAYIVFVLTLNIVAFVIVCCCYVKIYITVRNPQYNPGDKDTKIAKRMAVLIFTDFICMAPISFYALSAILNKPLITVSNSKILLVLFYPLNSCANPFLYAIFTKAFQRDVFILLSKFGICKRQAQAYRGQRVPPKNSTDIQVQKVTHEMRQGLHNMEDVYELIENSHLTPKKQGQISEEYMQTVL
Thyrotropin-releasing hormone receptor (Homo sapiens), sequence (P34981 whole entry, looked up): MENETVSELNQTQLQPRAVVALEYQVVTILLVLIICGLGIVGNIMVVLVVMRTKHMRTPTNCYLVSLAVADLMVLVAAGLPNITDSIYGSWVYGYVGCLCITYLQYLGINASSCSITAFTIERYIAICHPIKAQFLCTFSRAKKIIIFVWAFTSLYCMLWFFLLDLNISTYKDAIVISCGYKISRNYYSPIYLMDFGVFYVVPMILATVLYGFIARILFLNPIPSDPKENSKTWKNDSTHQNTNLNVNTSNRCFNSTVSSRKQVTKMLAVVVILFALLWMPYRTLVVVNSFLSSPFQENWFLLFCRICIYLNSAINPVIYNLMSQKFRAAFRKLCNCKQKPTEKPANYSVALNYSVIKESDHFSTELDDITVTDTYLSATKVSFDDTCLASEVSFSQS
Nuclear receptor subfamily 1 group I member 2 (Homo sapiens), sequence (O75469 whole entry, looked up): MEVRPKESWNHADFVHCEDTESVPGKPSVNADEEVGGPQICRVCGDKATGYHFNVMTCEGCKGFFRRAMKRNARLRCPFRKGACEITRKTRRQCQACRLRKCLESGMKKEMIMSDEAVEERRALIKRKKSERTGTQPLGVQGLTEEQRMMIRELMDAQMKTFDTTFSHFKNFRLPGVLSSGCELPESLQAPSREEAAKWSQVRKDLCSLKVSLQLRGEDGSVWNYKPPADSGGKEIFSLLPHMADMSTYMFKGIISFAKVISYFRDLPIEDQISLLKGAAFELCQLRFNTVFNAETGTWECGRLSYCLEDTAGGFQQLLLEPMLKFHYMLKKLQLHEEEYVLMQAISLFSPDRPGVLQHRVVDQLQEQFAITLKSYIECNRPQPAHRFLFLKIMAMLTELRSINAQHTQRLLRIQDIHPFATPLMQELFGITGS
Progesterone receptor (Homo sapiens), sequence (P06401 whole entry, looked up): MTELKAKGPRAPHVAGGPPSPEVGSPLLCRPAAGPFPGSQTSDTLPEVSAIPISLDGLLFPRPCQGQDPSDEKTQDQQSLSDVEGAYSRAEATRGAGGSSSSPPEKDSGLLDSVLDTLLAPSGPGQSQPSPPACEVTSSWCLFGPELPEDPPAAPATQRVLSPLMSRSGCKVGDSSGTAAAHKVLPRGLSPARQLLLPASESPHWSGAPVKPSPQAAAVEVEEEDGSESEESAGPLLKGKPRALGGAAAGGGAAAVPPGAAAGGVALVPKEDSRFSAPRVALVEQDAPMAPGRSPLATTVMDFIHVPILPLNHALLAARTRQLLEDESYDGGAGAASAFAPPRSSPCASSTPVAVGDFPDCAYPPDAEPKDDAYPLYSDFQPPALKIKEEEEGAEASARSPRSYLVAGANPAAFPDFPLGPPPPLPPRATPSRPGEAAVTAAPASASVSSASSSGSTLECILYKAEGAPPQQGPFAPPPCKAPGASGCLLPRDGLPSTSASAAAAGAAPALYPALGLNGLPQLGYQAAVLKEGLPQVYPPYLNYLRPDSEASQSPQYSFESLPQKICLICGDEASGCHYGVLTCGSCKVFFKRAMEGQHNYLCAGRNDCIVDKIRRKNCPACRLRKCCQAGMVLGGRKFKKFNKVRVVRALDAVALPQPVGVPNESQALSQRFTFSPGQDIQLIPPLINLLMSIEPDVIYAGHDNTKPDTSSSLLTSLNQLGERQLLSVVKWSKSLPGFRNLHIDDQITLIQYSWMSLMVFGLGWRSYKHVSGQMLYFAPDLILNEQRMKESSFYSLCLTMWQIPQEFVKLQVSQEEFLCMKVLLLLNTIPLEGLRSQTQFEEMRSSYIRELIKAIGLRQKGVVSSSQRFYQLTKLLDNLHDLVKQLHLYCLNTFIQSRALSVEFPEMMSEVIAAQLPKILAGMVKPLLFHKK
Nuclear receptor subfamily 1 group I member 2 (Rattus norvegicus), sequence (Q9R1A7 whole entry, looked up): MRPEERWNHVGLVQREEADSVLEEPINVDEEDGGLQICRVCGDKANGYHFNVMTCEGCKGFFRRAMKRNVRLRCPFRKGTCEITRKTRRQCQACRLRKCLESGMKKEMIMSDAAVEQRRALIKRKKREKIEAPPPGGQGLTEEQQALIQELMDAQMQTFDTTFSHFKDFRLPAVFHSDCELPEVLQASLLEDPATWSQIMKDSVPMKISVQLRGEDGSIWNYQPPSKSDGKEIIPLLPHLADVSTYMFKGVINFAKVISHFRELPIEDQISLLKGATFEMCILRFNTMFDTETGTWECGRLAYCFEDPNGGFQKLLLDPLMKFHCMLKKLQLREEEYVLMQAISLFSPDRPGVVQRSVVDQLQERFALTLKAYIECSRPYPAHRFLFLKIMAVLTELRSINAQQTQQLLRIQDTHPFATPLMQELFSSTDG

CCN1CCCC1CNC(=O)c1cc(S(N)(=O)=O)ccc1OC (centres undefined)
inactive: Potency [1] | outcome [2] | Potency [3] | outcome [4] | outcome [5] | outcome [6] | outcome [7] | outcome [8] | Potency [9] | outcome [10] | outcome [11]

OCC(O)[C@@H](O)[C@H](O)[C@H](O)CO[C@H]1O[C@H](CO)[C@@H](O)[C@H](O)[C@H]1O (some centres undefined)
inactive: Potency [1] | outcome [2] | Potency [12] | Potency [13] | Potency [14] | outcome [4] | outcome [6] | outcome [7] | outcome [8] | Potency [9] | outcome [15] | Potency [16] | outcome [10] | Potency [17]

CCCCCN(CCCCC)C(=O)C(CCC(=O)O)NC(=O)c1ccc(Cl)c(Cl)c1 (centres undefined)
inactive: Potency [1] | outcome [2] | Potency [3] | outcome [4] | outcome [6] | outcome [7] | outcome [8] | Potency [9] | Potency [16] | outcome [10] | outcome [11]

C[C@H](O)C(=O)Nc1c(I)c(C(=O)NC(CO)CO)c(I)c(C(=O)NC(CO)CO)c1I
inactive: Potency [1] | outcome [2] | Potency [12] | Potency [13] | Potency [14] | outcome [4] | outcome [5] | Potency [9] | outcome [15] | Potency [16] | outcome [10] | outcome [11] | Potency [17] | Potency [18] | Potency [19]

C=CCOCC(O)CS(=O)(=O)O (centres undefined)
inactive: Potency [1] | outcome [2] | Potency [3] | Potency [13] | Potency [14] | outcome [4] | outcome [6] | outcome [7] | outcome [8] | Potency [9] | outcome [15] | Potency [16] | outcome [10]

CCCCCOC(=O)Nc1nc(=O)n([C@@H]2O[C@H](C)[C@@H](O)[C@H]2O)cc1F
inactive: Potency [1] | outcome [2] | Potency [12] | Potency [13] | Potency [14] | outcome [4] | Potency [9] | outcome [15] | Potency [16] | outcome [10] | outcome [11] | max activation [20] -1.91% | Potency [18] | Potency [19]

COC(=O)CCCCCCCCC(=O)OC
inactive: Potency [1] | outcome [2] | Potency [12] | Potency [13] | Potency [14] | outcome [4] | outcome [6] | outcome [7] | outcome [8] | Potency [9] | Potency [16] | outcome [10] | outcome [11]

CC(=O)O[C@H](CC(=O)[O-])C[N+](C)(C)C
inactive: Potency [1] | outcome [2] | Potency [12] | Potency [13] | Potency [14] | outcome [4] | outcome [5] | outcome [6] | outcome [7] | outcome [8] | Potency [9] | Potency [16] | outcome [10] | outcome [11]

COc1ccc(N=[N+]([O-])c2ccc(OC)cc2)cc1
active: Potency [17] 0.34 µM
inactive: Potency [1] | outcome [2] | Potency [12] | outcome [4] | outcome [5] | outcome [6] | outcome [7] | outcome [8] | Potency [9] | outcome [15] | outcome [10]

CN(C)CCOC(c1ccc(Cl)cc1)c1ccccn1 (centres undefined)
inactive: Potency [1] | outcome [2] | Potency [12] | Potency [13] | Potency [14] | outcome [5] | outcome [6] | outcome [7] | outcome [8] | Potency [9] | outcome [15] | Potency [16] | outcome [10] | outcome [11] | Potency [17] | max activation [20] -0.352% | Potency [18]

COC(=O)C1=C(C)NC(C)=C(C(=O)OCC(C)=O)C1c1ccccc1[N+](=O)[O-] (centres undefined)
inactive: Potency [1] | outcome [2] | Potency [12] | Potency [13] | outcome [4] | outcome [6] | outcome [7] | outcome [8] | Potency [9] | outcome [15] | Potency [16] | outcome [10] | outcome [11]

C[C@H]1O[C@@H](n2cc(F)c(=O)[nH]c2=O)[C@H](O)[C@@H]1O
inactive: Potency [1] | outcome [2] | Potency [3] | Potency [13] | outcome [4] | outcome [5] | outcome [6] | outcome [7] | outcome [8] | Potency [9] | outcome [15] | Potency [16] | outcome [10] | outcome [11] | Potency [17] | max activation [20] -1.26% | Potency [18] | Potency [19]

C=C(C)[C@@H]1CCC2=CC(=O)C[C@@H](C)[C@]2(C)C1
inactive: Potency [1] | outcome [2] | Potency [3] | Potency [14] | outcome [4] | outcome [5] | outcome [6] | Potency [9] | outcome [15] | Potency [16] | outcome [10] | outcome [11]

CCCC=O
inactive: Potency [1] | outcome [2] | Potency [12] | Potency [13] | Potency [14] | outcome [4] | outcome [5] | outcome [6] | Potency [9] | outcome [15] | Potency [16] | outcome [10] | outcome [11]

COc1cc(CCC(C)=O)ccc1O
inactive: Potency [1] | outcome [2] | Potency [12] | Potency [14] | outcome [4] | outcome [5] | outcome [6] | outcome [15] | Potency [16] | outcome [10] | outcome [11] | Potency [17]

CC(C=O)Cc1ccc(C(C)C)cc1 (centres undefined)
inactive: Potency [1] | outcome [2] | Potency [12] | Potency [13] | Potency [14] | outcome [4] | outcome [5] | outcome [6] | outcome [7] | outcome [8] | Potency [9] | Potency [16] | outcome [10] | outcome [11] | Potency [17]

NCCN1CCNC1=O
inactive: Potency [1] | outcome [2] | Potency [12] | Potency [13] | Potency [14] | outcome [6] | Potency [9] | outcome [15] | Potency [16] | outcome [10] | outcome [11] | Potency [17]

CCC(C)(C)C1CCC(OC)CC1 (centres undefined)
active: Potency [17] 30.6 µM
inactive: Potency [1] | outcome [2] | Potency [12] | Potency [13] | Potency [14] | outcome [4] | outcome [5] | outcome [6] | outcome [7] | outcome [8] | Potency [9] | outcome [15] | Potency [16] | outcome [10]
